The results in this text go back to PubChem BioAssay AID588342 (National Center for Advancing Translational Sciences (NCATS), 2011).

About 25,000 (6.9%) of roughly 360,000 compounds were called active. Where a call stands in place of a potency, no number is given. About 9% were inconclusive and are not listed. Calls come from the whole dose curve; as a rule, active = well fitted inhibition curve with a large enough effect; inconclusive = small, poorly fitted or top-dose-only effect; inactive = flat fitted curve, though single readings scatter. Many of the other results were omitted from the sample, so actives are more common in it than they were.
Potency is the fitted concentration of half-maximal effect.

The experiment deals with Luciferin 4-monooxygenase (Photinus pyralis) (UniProt P08659). The experiment can be described thus: qHTS profiling assay for firefly luciferase inhibitor/activator using purifed enzyme and Km concentrations of substrates (counterscreen for miR-21 project). Note: nearly all actives have a fitted effect of over 55% in size. The settings on record: purified FLuc, luminescence inhibition; series mostly up to 57.5 µM. In outline: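 Purified P. pyralis luciferase, 10 nM final, with Km-level 10 uM D-luciferin and 10 uM ATP in 50 mM Tris acetate pH 7.5, 10 mM Mg acetate, 0.01% Tween-20, 0.05% BSA; 6-point qHTS titration about 60 µM downward; luminescence read.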
Sequence of Luciferin 4-monooxygenase (Photinus pyralis) (P08659 whole entry, looked up): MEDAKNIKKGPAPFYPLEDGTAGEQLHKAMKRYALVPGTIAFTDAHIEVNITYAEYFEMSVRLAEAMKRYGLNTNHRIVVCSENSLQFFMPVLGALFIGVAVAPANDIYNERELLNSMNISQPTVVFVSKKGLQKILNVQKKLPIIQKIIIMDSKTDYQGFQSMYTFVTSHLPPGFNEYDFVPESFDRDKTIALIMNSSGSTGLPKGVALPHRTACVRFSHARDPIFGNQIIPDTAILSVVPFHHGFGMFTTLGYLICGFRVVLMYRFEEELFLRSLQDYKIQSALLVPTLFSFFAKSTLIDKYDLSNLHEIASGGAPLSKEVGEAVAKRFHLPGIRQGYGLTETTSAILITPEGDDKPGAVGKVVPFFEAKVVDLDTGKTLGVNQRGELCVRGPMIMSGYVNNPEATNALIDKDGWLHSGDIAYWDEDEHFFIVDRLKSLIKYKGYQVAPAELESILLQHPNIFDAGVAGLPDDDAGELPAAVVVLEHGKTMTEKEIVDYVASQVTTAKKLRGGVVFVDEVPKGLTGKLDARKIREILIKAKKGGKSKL
Consider `COc1ccc(-c2noc(CN(C)S(=O)(=O)c3ccc(C)cc3)n2)cc1`, for which the Potency result is “inactive”.

Turning to `CN=C1S/C(=C\c2ccc(Sc3ccc(Cl)cc3)o2)C(=O)N1C`, the Potency result was “inactive”.

As to `COc1ccc(Br)cc1C(=O)Nc1cccc(C)c1C`, the Potency entry is “inactive”.

As for `CC(O)c1cccc(NC(=O)Cc2cccc3ccccc23)c1` (centres undefined), the Potency entry was “inactive”.

For `Cc1[nH]n(-c2ccccc2)c(=O)c1/C=N/NC(=O)c1ccoc1C`, the Potency is 21.3 µM (active).

As for `N#C/C(=C1/CCCN1)c1ccccn1`, the Potency result was “inactive”.

Take `Brc1ccc(CN2CC[C@H]3C=CCc4cccc(c43)C2)cc1`: the Potency entry is “inactive”.

Regarding `CCCCC(=O)Nc1ccc2c(c1)OCCO2`, the Potency was 21.3 µM (active).

Turning to `COC(=O)C1[C@H]2SC(C)(C)C(C(=O)OC)N2C(=O)N1Cc1nc2ccccc2s1` (some centres undefined), the Potency result is “inactive”.

As for `CSCCC(NC(=O)c1ccco1)C(=O)OCC(=O)Nc1ncc(Cl)c(C)c1Cl` (centres undefined), the Potency entry is “inactive”.

`O=C(c1ccc(Cn2cc([N+](=O)[O-])cn2)o1)N1CCCC1`: the Potency entry was “inactive”.

Consider `Cc1occc1C(=O)Nc1cccc(Cn2cccn2)c1`, for which the Potency result is “inactive”.

Take `CCc1cc(C(=O)c2ccc(OC)cc2)c(NC(=O)CN2CCN(C)CC2)s1`: the Potency entry is “inactive”.

`CC(C)CCN(C(=O)Nc1ccc(Cl)c(Cl)c1)C(C)c1cccs1` (centres undefined): the Potency result is “inactive”.

Turning to `CCOC(=O)COc1cc(O)c2c(=O)cc(-c3ccccc3)oc2c1`, the Potency entry was “inactive”.

Turning to `Cc1c(Cl)cccc1NC(=O)C(=O)NCCc1csc2nc(-c3ccccc3F)nn12`, the Potency result was “inactive”.

In the case of `O=C(COC(=O)CCCN1C(=O)c2cccc3cccc(c23)C1=O)NC1CCS(=O)(=O)C1` (centres undefined), the Potency result is “inactive”.

`Cc1[nH]n(-c2ccccc2)c(=O)c1CCOC(=O)c1ccc(C(F)(F)F)cc1`: the Potency was 21.3 µM (active).

`COc1ccc(CCNC(=O)COC(=O)c2cc(=O)c3ccccc3o2)cc1`: the Potency result was “inactive”.

On to `CCOc1ccc(N/C=C/C(=O)c2cc(OC)c(OC)c(OC)c2)cc1`, for which the Potency is 13.5 µM (active).

As for `CN(CC(=O)Nc1ccc(Cl)cc1)C(=O)c1ccc(COc2ccccc2)cc1`, the Potency result was “inactive”.

For the molecule `Cc1sc(C2C(C#N)=C(N)N(c3cccc(Cl)c3)C3=C2C(=O)CCC3)cc1CN1CCOCC1` (centres undefined), the Potency result was “inactive”.

On to `O=C(NC1CCN(Cc2ccccc2)CC1)c1ccc(Cn2c(=O)c3ccccc3n(Cc3cccc(F)c3)c2=O)cc1`, for which the Potency entry was “inactive”.

As for `Cc1ccc(NC(=O)c2nc(S(=O)(=O)Cc3cccc(C)c3)ncc2Cl)cc1`, the Potency entry was “inactive”.

Regarding `S=C(NCc1ccco1)Nc1ccc2c(c1)OCCO2`, the Potency is 15.1 µM (active).

`COc1cc(OC)c(OC)cc1/C=C/c1nc2ccccc2c(=O)n1-c1ccc(Br)c(C)c1`: the Potency result was “inactive”.

Consider `C/C(=N\NC(=O)CSc1nc2ccccc2c(=O)n1-c1ccccc1C)c1cccs1`, for which the Potency result was “inactive”.

Consider `COc1ccccc1C(=O)Nc1ccc(C)c(S(=O)(=O)N2CCCCC2)c1`, for which the Potency result is “inactive”.

For `COc1cc(NC(=O)c2noc3c2CSc2ccccc2-3)cc(OC)c1OC`, the Potency result was “inactive”.

For the molecule `Cc1ccccc1CN(c1ccc(C(=O)NCC2CCCO2)cc1)S(C)(=O)=O` (centres undefined), the Potency entry is “inactive”.

Consider `CCCn1c(C)cc(/C=C(\C#N)C(=O)OCC(=O)Nc2cc(OC)c(OC)c(OC)c2)c1C`, for which the Potency is 13.5 µM (active).

With `O=C(N/N=C\c1cccc(Br)c1)c1ccccc1-n1cccc1`, the Potency entry was “inactive”.

With `Cc1ccccc1-c1cc(C(=O)NCc2cccs2)n(CC2CC(c3cccnc3)=NO2)n1` (centres undefined), the Potency result was “inactive”.

As to `CCOC(=O)C1C(=O)NC(N2CCN(c3ccccc3)CC2)=NC1c1ccco1` (centres undefined), the Potency entry is “inactive”.

Take `CN(C)C(CNC(=O)c1cccc(C#N)c1)c1ccco1` (centres undefined): the Potency entry was “inactive”.

For the molecule `COc1ccc(C(=O)NCC(c2ccc(N(C)C)cc2)N2CCc3ccccc32)c(OC)c1` (centres undefined), the Potency entry was “inactive”.

As for `CCC(=O)N1CCc2cc(Br)cc(S(=O)(=O)CCC(=O)NCc3ccccc3OC)c21`, the Potency result was “inactive”.

As for `O=C(Nc1cccc(F)c1)NC1CCCc2ccccc21` (centres undefined), the Potency entry was “inactive”.

On to `CC(C)(C)NC(=O)CSc1nnc(NC(=O)CCc2ccccc2)s1`, for which the Potency entry was “inactive”.

`CSc1ccc(/C=N/NC(=O)c2cccc(Cl)c2)cc1`: the Potency was 5.36 µM (active).

For `Cc1ccccc1CSc1nc(-c2ccccc2)nc2c1Cc1c(CO)cnc(C)c1O2`, the Potency result is “inactive”.

`COc1cccc(Cn2c(CNS(=O)(=O)c3ccc(Cl)s3)nc3cccnc32)c1`: the Potency result is “inactive”.

As for `c1ccc(-n2ncc3c2ncn2c(C4CCCCC4)nnc32)cc1`, the Potency entry is “inactive”.

Regarding `COc1cccc(NC(=O)CN2CCN(c3nc(-c4cccc(OC)c4)cs3)CC2)c1`, the Potency entry was “inactive”.

As for `O=C1/C(=C/c2ccc(F)cc2)SC(=S)N1NS(=O)(=O)c1ccccc1`, the Potency entry was “inactive”.

On to `COc1ccc(NC(=O)C2CCC(CNS(=O)(=O)c3csc(C(N)=O)c3)CC2)cc1OC` (centres undefined), for which the Potency entry was “inactive”.

On to `Cc1onc(-c2ccc(F)cc2F)c1C(=O)Nc1cccc(C(F)(F)F)c1`, for which the Potency result is “inactive”.

Regarding `COc1ccc2c(c1)CCc1cn3ncc(C#N)c3nc1-2`, the Potency result is “inactive”.

With `COc1ccccc1CN(C)C(=O)c1cc2ccccc2o1`, the Potency result is “inactive”.

Take `COC(=O)c1cc(NC(=O)c2cnc(SC)nc2-c2ccccc2)cc(C(=O)OC)c1`: the Potency result is “inactive”.

As for `COc1ccc(C(=O)NNC(=S)NC(=O)c2ccccc2)cc1`, the Potency entry is “inactive”.

Take `CCCCc1ccc(NC(=S)N2CCCC(CO)C2)cc1` (centres undefined): the Potency is 2.69 µM (active).

On to `CCCN1C(=O)C(Cc2nc3ccccc3c(=O)n2-c2ccccc2)c2cc(C)ccc21` (centres undefined), for which the Potency entry was “inactive”.

Regarding `CCOc1ccc(N2C(=O)CSC2=NC#N)cc1`, the Potency entry was “inactive”.

On to `Oc1ccc(Br)cc1/C=N/Nc1ccccn1`, for which the Potency is 8.49 µM (active).

`Cc1ccc(C(=O)/C=C/Nc2ccc(S(=O)(=O)Nc3onc(C)c3C)cc2)cc1`: the Potency was 15.1 µM (active).

Consider `CCN(CC)S(=O)(=O)c1cc(C(=O)Nc2cc(S(=O)(=O)N3CCOCC3)ccc2N2CCCC2)ccc1F`, for which the Potency entry was “inactive”.

For the molecule `CN(C(=O)Cn1nnc(-c2ccc(F)cc2)n1)C1CCS(=O)(=O)C1` (centres undefined), the Potency entry was “inactive”.

On to `CCC(C)c1ccc2oc(-c3ccc(NC(=O)c4cc5ccccc5o4)cc3)nc2c1` (centres undefined), for which the Potency entry was “inactive”.

Turning to `CCn1cc(C(=O)NCCc2ccccc2)c(=O)c2cc(S(=O)(=O)N3CCCCCC3)ccc21`, the Potency entry is “inactive”.

`CCOc1ccc(NC(=O)N(CCC(C)C)C(C)c2ccco2)cc1` (centres undefined): the Potency result was “inactive”.

Take `O=C(COc1ccc(Cl)cc1)Nc1ccc2c(c1)OCO2`: the Potency is 19 µM (active).

Consider `O=C(NCCOc1ccccc1Cl)C(=O)Nc1ccccc1`, for which the Potency entry was “inactive”.

Consider `Cc1ccc(-n2c(C)cc(/C=C(\C#N)C(=O)NCC3CCCO3)c2C)cc1` (centres undefined), for which the Potency was 0.675 µM (active).

In the case of `Cc1ccccc1CSCCNC(=O)C1CCN(S(=O)(=O)Cc2ccccc2)CC1`, the Potency result is “inactive”.

Consider `COc1ccccc1CNC(=O)CCCn1c(=O)c2ccccc2n(CC(=O)Nc2ccc(C)cc2Cl)c1=O`, for which the Potency entry is “inactive”.

Consider `CC(=O)NC1C(Oc2ccc(C)cc2)OC2COC(c3ccco3)OC2C1O` (centres undefined), for which the Potency entry is “inactive”.

On to `CCCNC(=O)C1CCN(c2nc3ccc(C)cc3[nH]2)CC1`, for which the Potency result is “inactive”.

With `COc1cc2[nH]c(=O)n(Cc3ccc(C(=O)NCc4ccc(C)cc4)cc3)c(=O)c2cc1OC`, the Potency entry was “inactive”.

With `COc1cccc(NC(=O)N2CCN(C(=O)c3nsc4ccccc34)CC2)c1`, the Potency result is “inactive”.

In the case of `CCOC(=O)CN1C(C(=O)c2ccccc2)=C(OC(=O)C(C)(C)C)c2ccccc2S1(=O)=O`, the Potency result was “inactive”.

Consider `CCCCC(CC)CNC(=O)C1CCN(S(=O)(=O)c2cccc3nsnc23)CC1` (centres undefined), for which the Potency entry is “inactive”.

Regarding `CCC1CCCCN1C(=O)Nc1cccc(NC(=O)N2CCCCC2CC)c1` (centres undefined), the Potency entry is “inactive”.

Consider `CCOC(=O)N1CCc2c(sc3c2C(=O)NC(c2ccccc2F)N3)C1` (centres undefined), for which the Potency entry is “inactive”.

Take `Cc1noc(C)c1CCC(=O)N1CCCC(CO)(Cc2ccccc2)C1` (centres undefined): the Potency is 19 µM (active).

Turning to `CC1CCN(C(=S)c2ccc(-c3ccc(Cl)cc3Cl)o2)CC1`, the Potency is 12 µM (active).

With `CCOc1cccc(/C=N/NC(=S)NCCN2CCOCC2)c1O`, the Potency entry was “inactive”.

Regarding `CN(C(=O)CSc1nnc(NC(=O)Nc2ccccc2)s1)c1ccccc1`, the Potency result is “inactive”.

Take `O=C(NCc1ccccc1)C(=O)NCC(c1ccco1)S(=O)(=O)c1ccc(Cl)cc1` (centres undefined): the Potency entry was “inactive”.

In the case of `Cc1cccc2c(=O)n3c(nc12)CCCCC3`, the Potency result was “inactive”.

Take `CN(CC(=O)Nc1ccc(N2CCOCC2)cc1)CC(=O)Nc1ccccc1[N+](=O)[O-]`: the Potency entry is “inactive”.

In the case of `Cc1ccc(S(=O)(=O)NNC(=S)NC(C)(C)C)cc1`, the Potency entry is “inactive”.

`CCNC(=O)c1cccc(NC(=O)C2CC(=O)N(CCc3ccccc3)C2)c1` (centres undefined): the Potency result is “inactive”.

For `CCCCCCSc1nsc(N)n1`, the Potency is 26.9 µM (active).

In the case of `Cc1ccnc(NC(=O)CCNS(=O)(=O)c2ccc(C)c(C)c2)c1`, the Potency was 4.78 µM (active).

As to `O=c1n(Cc2cccc(C(F)(F)F)c2)c2ccccc2c2nc(-c3ccccc3)nn12`, the Potency entry was “inactive”.

Turning to `OCCN1CCN(C(=S)c2ccc(-c3ccccc3)cc2)CC1`, the Potency entry is “inactive”.

`N=c1oc2ccccc2cc1C(=O)N/N=C/c1ccccc1`: the Potency was 1.35 µM (active).

`COc1cc(C(C)=O)ccc1OC(C)C(=O)Nc1ccc(S(=O)(=O)N2CCCC2)cc1` (centres undefined): the Potency result was “inactive”.

As for `O=C1C2C3C=CC(C3)C2C(=O)N1c1ccc(-c2nc3ccccc3c(=O)o2)cc1` (centres undefined), the Potency was 9.53 µM (active).

In the case of `Cc1cc(-c2nc(C)c(-c3nnc(SCC(=O)Nc4ccccc4)n3C)s2)no1`, the Potency entry is “inactive”.

Consider `CCCOC1CCCN(C(=O)c2cc(COc3cncc(Cl)c3)on2)C1` (centres undefined), for which the Potency was 10.7 µM (active).

In the case of `COc1ccc(C(=O)NC2CCN(C(=O)Nc3ccc(F)cc3)CC2)cc1`, the Potency entry is “inactive”.

As to `Cc1ccc(C)c(N2CCN(Cc3nnc(-c4ccccc4)o3)CC2)c1`, the Potency entry is “inactive”.

With `Cn1c(Nc2cccc(Cl)c2)nc2ccccc21`, the Potency was 26.9 µM (active).

Consider `COc1ccccc1CNC(=O)C(Cc1ccccc1)NS(=O)(=O)c1ccc2c(c1)oc(=O)n2C` (centres undefined), for which the Potency result was “inactive”.

For `FC(F)Oc1ccc(NC(=S)NCc2ccco2)cc1Cl`, the Potency result is “inactive”.

For the molecule `O=C(Nc1ccc(S(=O)(=O)N2CCCC2)cc1Cl)C1=COCCO1`, the Potency entry was “inactive”.

For `Cc1cc(=O)oc2c(C)c(OC(C)C(=O)NC3CCN(Cc4ccccc4)CC3)ccc12` (centres undefined), the Potency result was “inactive”.
